{"source": "PubChem BioAssay AID1053126", "about": "(Broad Institute, 2014)", "note": "Potency and affinity values are given separately. Calls of active or inactive are those of the source.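 How the source made its calls: active means cell killing with a fitted half-effect concentration at or below twice the top valid dose; inconclusive means flat curve with 30 to 70 percent drop, or poor fit; inactive means the rest.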", "data": [{"test": "viability loss in HEK293T kidney cells – cell-based, ATP luminescence, cherry-pick, set 6, cytotoxicity control, dose response (AID 1053126)", "conditions": "CellTiter-Glo ATP luminescence, 72 h; series mostly up to 26 µM", "values": [{"smiles": "CCC(C)NC(=S)N1CCN(Cc2ccc3c(c2)OCO3)CC1", "note": "(configuration not stated)", "outcome": "inactive"}, {"smiles": "CCCn1c(=N)c(S(=O)(=O)c2ccccc2)cc2c(=O)n3ccccc3nc21", "outcome": "inactive"}, {"smiles": "Cc1cccn2c(=O)c3cc(C(=O)NCC4CCCO4)c(=N)n(CC4CCCO4)c3nc12", "note": "(configuration not stated)", "outcome": "inactive"}, {"smiles": "CCOc1ccc(C(=O)c2cc3ccc(O)cc3oc2=O)cc1", "outcome": "inactive"}, {"smiles": "CCN(CC)c1ccc2cc(C(N)=O)c(=O)oc2c1", "outcome": "inactive"}, {"smiles": "Cc1c2c(n3c(nc4ccccc43)c1C#N)N(CCN1CCOCC1)CC2", "outcome": "inactive"}, {"smiles": "O=C(O)c1cccc(Nc2nc(-c3cc4ccccc4oc3=O)cs2)c1", "outcome": "inactive"}, {"smiles": "CSc1ccc(Cl)c(C(=O)N2CCOc3ccccc32)c1", "outcome": "inactive"}, {"smiles": "COCCN1C=C(C(=O)OC)C(c2ccc(Cl)cc2)C(C(=O)OC)=C1", "outcome": "inactive"}, {"smiles": "CN1c2ccc(Cl)cc2C(=O)NC1C1CC=CCC1", "note": "(configuration not stated)", "outcome": "inactive"}, {"smiles": "CCCCCCc1cc2cc(S(=O)(=O)c3ccc(C)cc3)c(=O)oc2cc1O", "outcome": "inactive"}, {"smiles": "CCCOc1ccc(NC(=O)c2c(-c3ccccc3)noc2C)cc1", "outcome": "inactive"}, {"smiles": "O=C(Nc1ccc2c(c1)OCCO2)c1ccc(NC(=O)C2CCCO2)cc1", "note": "(configuration not stated)", "outcome": "inactive"}, {"smiles": "O=C(NCc1ccc(F)cc1)C1CCCN1C(=O)Nc1cccc(F)c1", "note": "(configuration not stated)", "outcome": "inactive"}, {"smiles": "CCC(=O)NCCCNc1nc2c(C)cccc2cc1C#N", "outcome": "inactive"}, {"smiles": "COc1ccc(CCN=C(N)NS(=O)(=O)c2ccc(F)cc2)cc1", "outcome": "inactive"}, {"smiles": "CSc1ccc(Cn2c(C)c(C(=O)NCCC#N)sc2=O)cc1", "outcome": "inactive"}, {"smiles": "COc1ccc(C2CC(c3cccs3)=NN2c2nc(C)c(C(C)=O)s2)cc1OC", "note": "(configuration not stated)", "outcome": "inactive"}, {"smiles": "CCc1nc2ccc(C(=O)NCCc3c[nH]c4ccccc34)cn2c1N(C=O)CCC(C)C", "outcome": "inactive"}, {"smiles": "COC(=O)C1=CN(Cc2ccc(OC)c(OC)c2)C=C(C(=O)OC)C1c1cccc(F)c1", "outcome": "inactive"}, {"smiles": "CCOc1ccc2nc(NCCCNS(=O)(=O)c3ccc(C)cc3)c(C#N)cc2c1", "outcome": "inactive"}, {"smiles": "CC(=O)NNc1cc(N2CCOCC2)nc(N2CCOCC2)n1", "outcome": "inactive"}, {"smiles": "CC(C)OCCCn1c(=N)c(C(N)=S)cc2c(=O)n3ccccc3nc21", "outcome": "inactive"}, {"smiles": "Cc1ccc2nc3c(cc(S(=O)(=O)c4ccccc4)c(=N)n3Cc3ccco3)c(=O)n2c1", "outcome": "inactive"}, {"smiles": "CCn1c(=N)c(S(=O)(=O)c2ccccc2)cc2c(=O)n3ccccc3nc21", "outcome": "inactive"}, {"smiles": "Cc1nc2ccccc2c2oc(C(=O)NCCCN3CCC(C)CC3)cc12", "outcome": "inactive"}, {"smiles": "N#Cc1ccc(OCC(=O)OCC(=O)N2CCc3ccccc32)cc1", "outcome": "inactive"}, {"smiles": "CN1CCc2c(sc(NC(=O)C3CCCCC3)c2C(N)=O)C1", "outcome": "inactive"}, {"smiles": "O=C(COC(=O)c1cc(S(=O)(=O)N2CCCCC2)ccc1N1CCOCC1)c1ccccc1Cl", "outcome": "inactive"}, {"smiles": "COc1ccc(C2CC(c3ccccc3)=NN2c2ccc(C(N)=O)cc2)cc1", "note": "(configuration not stated)", "outcome": "inactive"}, {"smiles": "Cc1noc(C)c1-c1ccc(C(=O)NCCc2ccccc2)c2occc12", "outcome": "inactive"}, {"smiles": "CCC(=O)N1C(C(=O)NCc2ccc(OC)cc2)CSC1c1ccc(OC)cc1", "note": "(configuration not stated)", "outcome": "inactive"}, {"smiles": "CC1CCCCC1NC(=O)CN1C(=O)c2cccc(N)c2C1=O", "note": "(configuration not stated)", "outcome": "inactive"}, {"smiles": "Cc1ccc2nc3c(cc(C(=O)NCc4ccccc4)c(=N)n3CCCn3ccnc3)c(=O)n2c1", "outcome": "inactive"}, {"smiles": "COc1ccccc1N1CCN(C2CCC(C)CC2)CC1", "note": "(configuration not stated)", "outcome": "inactive"}, {"smiles": "CCn1c(=NC(=O)CSC(C)=O)sc2cc(OC)ccc21", "outcome": "inactive"}, {"smiles": "S=c1[nH]c2ccc(Cc3ccc4[nH]c(=S)[nH]c4c3)cc2[nH]1", "outcome": "inactive"}]}]}
